Values without a mark were called inactive. Active and inactive are the calls of the source.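 The calls were made as follows: active = inhibition above 50% of the enzyme in parasite cell lysate; inactive = the rest.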
Assay: PfM17LAP inhibitors in parasite extract, late-stage follow-up, cell lysate, fluorescence, Plasmodium falciparum lysate, powder samples (AID 492973)
Details: P. falciparum cell lysate, H-Leu-NHMec fluorescence; at 5 µM; stronger effect = higher value
`O=c1cc(-c2ccc(Cl)c(Cl)c2)[nH][nH]1` showed an inhibition of 13%. `Cc1ccc(Nc2nnc(SCc3cc(=O)n4ccsc4n3)s2)c(C)c1` gave an inhibition of 22%. Work on `S=c1nc(-c2ccccc2Br)[nH][nH]1` yielded an inhibition of 26%. Compound `CCOC(=O)c1c(NC(=O)[C@@H]2C3CCC(O3)[C@@H]2C(=O)O)sc(C)c1-c1ccc(C)cc1` (stereo not given in full) has an inhibition of 29%. For `Cc1ccc(Nc2nnc(SC3CCOC3=O)s2)cc1` (stereo not given), the inhibition was 57% (active). `Cc1cc(C(=O)COC(=O)c2ccc[nH]c2=O)c(C)n1-c1ccc(F)cc1` showed an inhibition of 32%. With `COc1cc(NC(=O)CSc2nc3ccccc3cc2C)c(C(=O)O)cc1OC` the inhibition was 67% (active). In the case of `O=C(O)Cc1ccc(NC(=O)Nc2ccc(Br)cc2)cc1`, the inhibition was 41%. In the case of `O=C(Nc1cccc(Cl)c1)[C@H]1CC=CC[C@H]1C(=O)O`, the inhibition was 24%. With `O=C(CSc1nccc(=O)[nH]1)Nc1ccc(Br)c(Cl)c1` the inhibition was 43%. `COc1ccc(-c2cc(=O)[nH][nH]2)cc1` showed an inhibition of 22%. In the case of `Cc1cc(C(=O)COC(=O)c2ccc[nH]c2=O)c(C)n1-c1ccccc1`, the inhibition was 36%. With `CCc1cc2cc(OC)ccc2nc1SCC(=O)Nc1cc(OC)c(OC)cc1C(=O)O` the inhibition was 68% (active). For `CC(C)c1ccc(NC(=O)[C@H]2CCCC[C@H]2C(=O)O)cc1`, the inhibition was 27%. Work on `O=C(CSc1nc(O)cc(=O)n1-c1ccccc1)Nc1ccc2c3c(cccc13)CC2` yielded an inhibition of 22%. `CCCCc1c(O)nc(SCC(=O)Nc2ccc3c(c2)CCC3)[nH]c1=O` showed an inhibition of 21%. For `N#Cc1c(NC(=O)[C@@H]2C3C=CC(C3)[C@@H]2C(=O)O)sc2c1CCCCC2` (stereo not given in full), the inhibition was 30%. For `Cc1ccc(-c2c(C)sc(NC(=O)[C@@H]3C4CCC(O4)[C@@H]3C(=O)O)c2C(=O)OC(C)C)cc1` (stereo not given in full), the inhibition was 23%. Compound `CCn1c2ccccc2c2cc(NC(=O)CSc3nccc(=O)[nH]3)ccc21` has an inhibition of 49%. In the case of `COc1ccc2nc(SCC(=O)Nc3cc(OC)c(OC)cc3C(=O)O)c(C)cc2c1`, the inhibition was 66% (active). With `CCc1ccc(Nc2nnc(SC3CCOC3=O)s2)cc1` (stereo not given) the inhibition was 43%. `COC(=O)c1cccc(NC(=O)CSc2nc(C)cc(=O)[nH]2)c1` showed an inhibition of 26%. Compound `COc1ccc(NC(=O)CSC2=NC(=O)CC(C)=N2)cc1` has an inhibition of 27%. `COC(=O)c1c(NC(=O)[C@H]2CC=CC[C@H]2C(=O)O)sc(C)c1C` gave an inhibition of 31%. For `CCOc1cccc(-c2cc(=O)[nH][nH]2)c1`, the inhibition was 43%.

Source: PubChem BioAssay AID492973 (The Scripps Research Institute Molecular Screening Center, 2010)
